# This is one part of a sample in which hits are shown more often than they occur.
# Cruzain Triton – inhibitors of Trypanosoma cruzi cruzain with detergent; purified cruzain, Z-FR-AMC fluorescence, 0.01% Triton; P25779; Potency, µM, without a hit: max response, negative = inhibition, actives largely listed as inhibitors; 200,000 compounds, 0.43% hits; active = well fitted curve in the direction sought with a large enough effect; inconclusive = small, poorly fitted or top-dose-only effect, or another doubt; inactive = no such curve, though single readings can be large; an effect the other way counts as inactive or inconclusive;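 note: potency is the fitted concentration of half-maximal effect; plate controls were neutral wells for no effect and buffer without enzyme for full effect; nearly all actives have a fitted effect of over 40% in size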
# Target sequence (P25779 123-467 limits assumed): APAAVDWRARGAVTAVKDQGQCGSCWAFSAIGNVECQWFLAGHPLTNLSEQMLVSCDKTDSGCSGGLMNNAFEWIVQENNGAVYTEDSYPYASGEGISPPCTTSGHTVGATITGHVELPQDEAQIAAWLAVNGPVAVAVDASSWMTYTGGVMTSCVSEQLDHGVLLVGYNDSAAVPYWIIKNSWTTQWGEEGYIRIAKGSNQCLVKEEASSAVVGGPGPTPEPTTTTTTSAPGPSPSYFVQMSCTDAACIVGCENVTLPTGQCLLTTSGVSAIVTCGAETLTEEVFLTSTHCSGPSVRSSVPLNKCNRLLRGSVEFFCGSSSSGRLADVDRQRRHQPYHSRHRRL
#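 Enzyme 1.5 nM, Z-FR-AMC 2 uM, NaOAc 100 mM pH 5.5, DTT 5 mM, Triton X-100 0.01%; 15 min RT compound preincubation; kinetic ex360/em450, 60 s delta.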
# NS1 inh – blocks influenza NS1 protein function; Potency, µM (series often up to 46.1 µM), for the others: at the highest dose activity, positive = more growth; 270,000 compounds, 0.4% hits; note: potency is the fitted concentration of half-maximal effect; actives are rising curves; nearly all actives have a fitted effect of over 50% in size
#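 Recovery from NS1-induced slow growth read by OD600 in budding yeast switched to galactose assay medium (pH 6.0, -URA) at 1:100 dilution. Compound 23 nl per well; the matching strain lacking NS1 serves as control.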
# Cruzain noTriton – cruzain (T. cruzi) inhibition without detergent | P25779 | Potency, µM, for inactives: max response, negative = inhibition, usual class: inhibitors | AID 1476 | 200,000 compounds, 2.3% hits | purified cruzain, Z-FR-AMC fluorescence, no detergent; active = well fitted curve in the direction sought with a large enough effect; inconclusive = small, poorly fitted or top-dose-only effect, or another doubt; inactive = no such curve, though single readings can be large; an effect the other way counts as inactive or inconclusive;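 note: potency is the fitted concentration of half-maximal effect; plate controls were enzyme without inhibitor for no effect and buffer without enzyme for full effect; nearly all actives have a fitted effect of over 40% in size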
#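 Detergent-free condition (0.00005% Triton X-100) in acetate buffer pH 5.5 with DTT. 1.5 nM enzyme and compound were pre-mixed 15 min, then 2 uM Z-FR-AMC substrate added; reaction progress from fluorescence change between first and third reads (60 s).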
# Flu NS1 inh – influenza NS1 function inhibition validation; shares compounds with NS1 inh; influenza NS1 function cell assay, 15-point titration; activity change, negative = inhibition, % at 32.9 µM; 1,400 tested, under 10 active; note: 0% is about no effect
# * marks the source's active call; other numbers are inactive results; ? = inconclusive; . = not tested or not shown. Unless noted, calls come from the whole dose curve.
SMILES,Cruzain Triton,NS1 inh,Cruzain noTriton,Flu NS1 inh
COc1ccc(C(=O)N/C(=C\c2ccccc2)C(=O)Nc2cccc(C(=O)O)c2)cc1,.,10µM*,.,4
O=C(COc1ccc2c(c1)oc(=O)c1ccccc12)NC(Cc1ccc(Cl)cc1)C(=O)O (stereo unspecified),.,11µM*,.,22
O=C(COc1cccc2ccccc12)N/N=C/c1ccc(Sc2nc3ccccc3s2)o1,2%,8%,?,.
O=C(COc1ccc(S(=O)(=O)N2CCCC2)cc1)NCc1cccnc1,.,?,.,11
N#CNC(=Nc1cccc(F)c1)SCc1ccccc1F,-1%,8%,2%,.
CCC(NC(=S)NCc1ccccc1)C(=O)O (stereo unspecified),1%,-2%,0%,.
N#CC1=C2SCN(c3ccccc3)CN2C(=O)CC1c1ccccc1Cl (stereo unspecified),-5%,-26%,?,.
O=C(c1cccc(F)c1)N1CCc2ccccc2C1,6%,?,3%,-26
CN(c1ccccc1C(=O)O)S(C)(=O)=O,4%,-1%,-11%,.
CCOCc1nnc(NC(=O)c2cc(C(=O)OC)cc([N+](=O)[O-])c2)s1,.,0%,.,.
CC1=Nc2cc(C(=O)NCCc3ccccc3)ccc2Sc2c(C)ccc(C)c21,-4%,.,?,.
COc1cccc(NC(=O)CSC2=C(C#N)C(c3ccco3)C3=C(CCCC3=O)N2)c1 (stereo unspecified),-6%,-4%,-22%,.
Cc1cc(C(=O)COc2cccnc2[N+](=O)[O-])c(C)n1-c1ccccc1,-2%,8%,-16%,.
CCCn1c(=O)c(Cc2ccccc2)c(O)c2ccccc21,2%,?,-26%,1
Cc1ccccc1NC(=S)NC(=O)c1cc(-c2ccccc2)nc2ccccc12,0%,?,?,.
Cc1cccc(N(CC(=O)NC2CCCCC2)C(=O)CCC(=O)Nc2ccccn2)c1,1%,0%,5%,.
Cc1cc(C(=O)CSc2nncs2)c(C)n1-c1ccc2c(c1)OCO2,-7%,-36%,?,.
NNC(=O)CNC(c1ccccc1)c1cc(Br)ccc1NC(=O)c1ccc(Br)cc1 (stereo unspecified),-9%,7.1µM*,-19%,26
COC(=O)c1ccc(CS(=O)(=O)c2ccccc2C)o1,3%,1µM*,16µM*,21
Cc1c(N/N=C(\C#N)C(=O)c2ccc(Cl)cc2)c(=O)n(-c2ccccc2)n1C,-22%,?,20%,?
CC1CCN(S(=O)(=O)c2ccc(NC(=O)Cn3nnc(-c4ccccc4)n3)cc2)CC1,1%,-8%,?,.
CCN(CC)C(=O)CSc1nc2cc3c(cc2c(=O)n1CCCC(=O)NCc1ccc(OC)cc1)OCO3,3%,.,-7%,.
COc1ccc(-c2cc(C(=O)Nc3nc4ccccc4s3)c3ccccc3n2)cc1OC,-7%,22µM*,-4%,-2
CCCOP(=O)(c1ccc(N(C)C)cc1)C(Nc1ccccc1)c1ccc(N(C)C)cc1 (stereo unspecified),-4%,20µM*,20%,9
Cc1onc(-c2ccccc2)c1C(=O)Nc1cccnc1,6%,6.3µM*,0%,2
SMILES,Cruzain Triton,NS1 inh,Cruzain noTriton,Flu NS1 inh
COc1cccc(NC(=O)C(Sc2nnc(Nc3ccccc3C)s2)c2ccccc2)c1 (stereo unspecified),-2%,5µM*,?,-2
COC(=O)c1ccc(NC(=O)CNC(=O)C2CCCCC2)c(C)c1,3%,3%,-7%,.
O=c1ccc(Cl)n[nH]1,.,7.9µM*,.,14
N#CCC1c2ccccc2CCN1C(=O)Nc1ccc(C(F)(F)F)cc1 (stereo unspecified),-3%,0%,3%,.
O=C(NC1CC1)c1ccc(CS(=O)(=O)c2c(Cl)cccc2Cl)o1,0%,4.5µM*,3%,6
O=S(=O)(Nc1cccc(-c2ccc(N3CCCCCC3)nn2)c1)c1cccc(F)c1,-4%,?,?,-3
COc1ccc(-c2nc(C(N)=O)c3c(n2)n(-c2ccccc2OC)c(=O)n3C)c(OC)c1,-4%,.,3%,.
COc1ccc(NC(=O)CSc2ncccc2C(=O)OC(C)C)cc1OC,-2%,-8%,9%,.
COc1ccc(NC(=O)c2csc3c2CCCC3)cc1,-3%,-6%,-6%,.
COc1ccccc1C(=O)NC(C)c1nc2ccccc2[nH]1 (stereo unspecified),-3%,-7%,-13%,.
CCc1ccccc1NC(=O)c1cc(S(=O)(=O)NC2CCCC2)ccc1F,1%,.,1%,.
CCOC(=O)/C(C#N)=C/c1cn(CCOc2ccccc2)c2ccccc12,-6%,4%,-15%,.

# Screening results from PubChem.
